Data on 30 compounds can be found in PubChem BioAssay (NCATS).

The structures appear in SMILES notation. Activity calls are given as the source filed them. Numbered stars: 1 amine (or outer) side, 2 acyl side, 3 side chain; on linkers, the order of the positions; unused ones are H or OH. Bridge positions count the residues as written; N and C are the ends. Square brackets hold non-standard residues; d marks the D form. Peptide text beside a SMILES is read from it. I, II: the chains in the order shown. ξ: configuration not given here. Actinocin(9to1) = Cc1c2oc3c(C)ccc(C(=O)[*:1])c3nc-2c(C(=O)[*:2])c(N)c1=O; ξNMeV = CNC(C(=O)O)C(C)C; ξV = CC(C)C(N)C(=O)O; Sar = CNCC(=O)O

For assay [1] the following is noted: Ebola virus entry cell assay, ratio channel.
A short description of assay [2]: Immunotoxin (HA22) sensitization/mitigation study. Vehicle arm (PBS) (AID 1159510). Also: potency is read from the fitted curve at half-maximal effect. The following applies: cancer cells viability with PBS vehicle (HA22 study); series mostly up to 46.1 µM.
Assay [3] is described as follows: Immunotoxin (SS1P) sensitization/mitigation study. Vehicle arm (DMEM) (AID 1159513). Also: potency is read from the fitted curve at half-maximal effect. The following applies: cell viability with vehicle (DMEM); series mostly up to 46.1 µM.

By AC50 is commonly meant the concentration at which the activity in the assay is half-maximal.

On to `Cc1cc(C(=O)NNCc2ccccc2)no1`, for which the outcome in assay [1] was inactive. For the compound `COc1cccc2c1C(=O)c1c(O)c3c(c(O)c1C2=O)C[C@](O)(C(=O)CO)C[C@@H]3O[C@H]1C[C@H](N)[C@@H](O)[C@H](C)O1`, in assay [1], the AC50 is 7.08 µM (active). Regarding `C[C@@H](N)C1CCC(C(=O)Nc2ccncc2)CC1` (stereo partly drawn), the Potency result in assay [2] and in assay [3] was “inactive” each time. Regarding `C=CCn1c(=O)c2cnc(Nc3ccc(N4CCN(C)CC4)cc3)nc2n1-c1cccc(C(C)(C)O)n1`, the values for the Potency in assay [2] and in assay [3] were 0.187 µM (active) and 0.166 µM (active), respectively. The like results for `CN(C)CC=CC(=O)Nc1cc2c(Nc3ccc(F)c(Cl)c3)ncnc2cc1O[C@H]1CCOC1` were, in that order, 1.48 µM (active) and 6.62 µM (active).

With `Cc1cc2c(F)c(Oc3ncnn4cc(OC[C@@H](C)O)c(C)c34)ccc2[nH]1`, the Potency in assay [2] and in assay [3] was 14.8 µM (active) throughout. Turning to `COc1ccc(-c2ccc3c(N4CCOC[C@H]4C)nc(N4CCOC[C@H]4C)nc3n2)cc1CO`, the Potency in assay [2] is 0.469 µM (active); in assay [3], 0.0105 µM (active).

Take `O=c1[nH]nc(Sc2ncc([N+](=O)[O-])s2)n1-c1ccc2c(c1)OCCO2`: the Potency in assay [2] was 0.264 µM (active); in assay [3], 20.9 µM (active).

Take `COc1cc2c(cc1O)CC[C@@H]1[C@@H]2CC[C@]2(C)[C@@H](O)CC[C@@H]12`: the Potency in assay [2] was 0.418 µM (active); in assay [3], 0.833 µM (active). The like results for `COc1ccccc1-c1cccc(-c2c(O)c3cc(C#N)c(Cl)cc3[nH]c2=O)c1` were, in that order, “inactive” and “inactive”. As for `C[C@@]12O[C@@H](C[C@]1(O)CO)n1c3ccccc3c3c4c(c5c6ccccc6n2c5c31)CNC4=O`, the results for the Potency in assay [2] and in assay [3] were 0.209 µM (active) and 0.0296 µM (active), respectively. The like results for `CCCCN1CCC(CNC(=O)c2c3n(c4ccccc24)CCCO3)CC1` were, in that order, “inactive” and “inactive”. The like results for `COc1cccc2c1CCCC2CCCN1CCN(C2CCCCC2)CC1` (stereo not drawn) were, in that order, 16.6 µM (active) and 7.43 µM (active). As to `N#Cc1ccc(NC(=O)Nc2ccccc2Br)c2n[nH]nc12`, the Potency in assay [2] was 26.4 µM (active). Besides, in assay [3], the Potency entry is “inactive”. `C1Cc2[nH]nc(-c3nn[nH]n3)c2C1`: the Potency result in assay [2] and in assay [3] was “inactive” throughout. Consider `Cc1nnc(C(C)C)n1C1CC2CCC(C1)N2CC[C@H](NC(=O)C1CCC(F)(F)CC1)c1ccccc1` (stereo partly drawn), for which the Potency entry in assay [2] and in assay [3] was “inactive” each time. Regarding `OC[C@H](Cc1ccccc1)Nc1nc(Oc2ccc3c(c2)CCC3)nc2c1ncn2Cc1ccc(-c2ccccc2)cc1`, the Potency was 10.5 µM (active) in assay [2] and 13.2 µM (active) in assay [3]. The like results for `O=C1[C@H](Cc2ccc(O)cc2)N2C(=O)CCN(C(=O)NCc3ccccc3)[C@H]2CN1Cc1cccc2ccccc12` were, in that order, 6.62 µM (active) and 2.35 µM (active). `Cc1cnc(Nc2ccc(F)cc2Cl)nc1-c1c[nH]c(C(=O)N[C@H](CO)c2cccc(Cl)c2)c1`: the results for the Potency in assay [2] and in assay [3] were 23.5 µM (active) and 20.9 µM (active), respectively.

For the compound `CC(C)[C@H](C(=O)Nc1ccc(C(=O)NO)cc1)c1ccccc1`, the results for the Potency in assay [2] and in assay [3] were 0.0418 µM (active) and 0.132 µM (active), respectively. In the same order, the values of `COc1cc(=C2C=c3ccccc3=N2)[nH]c1=Cc1[nH]c(C)cc1C` are 0.187 µM (active) and 6.62 µM (active).

For the compound `Cc1ccc(S(=O)(=O)Nc2cc(Cl)ccc2C(=O)Nc2nc(-c3ccccc3)cs2)cc1`, the Potency in assay [2] is 5.9 µM (active); in assay [3] it was 2.09 µM (active). The like results for `C=CC(=O)Nc1cc2c(Nc3ccc(F)c(Cl)c3)ncnc2cc1C#CC(C)(C)N1CCN(C)CC1` were, in that order, 0.833 µM (active) and 16.6 µM (active). The like results for `CCc1cc(-c2n[nH]c(C)c2-c2ccc3c(c2)OCCO3)c(O)cc1O` were, in that order, 16.6 µM (active) and 2.64 µM (active). In the same order, the values of `C[C@@H]1C[C@H]2[C@@H]3CCC4=CC(=O)C=C[C@]4(C)C3(F)[C@@H](O)C[C@]2(C)[C@@]1(O)C(=O)CO` (stereo partly drawn) are 0.059 µM (active) and “inactive”. Consider `CC(=O)Nc1ccc([C@H](C)C(=O)Nc2ncc(C(C)C)s2)cc1`, for which the Potency in assay [2] was 0.296 µM (active); in assay [3], 0.662 µM (active). In the same order, the values of `Cc1ccc(-c2ncn(-c3ccc(Nc4nccc(-c5cccc(N6CCOCC6)c5)n4)cc3)n2)cn1` are 0.0264 µM (active) and 0.0235 µM (active). In the same order, the values of `O=c1cc(N2CCOCC2)oc2c(-c3cccc4c3sc3ccccc34)cccc12` are 16.6 µM (active) and 29.6 µM (active). The like results for `Nc1cccc(S(=O)(=O)N2CCCN(S(=O)(=O)c3ccc4c(c3)OCCO4)CC2)c1` were, in that order, “inactive” and “inactive”. As for `Cc1c2oc3c(C)ccc(C(=O)N[C@@H]4C(=O)NC(C(C)C)C(=O)N5CCC[C@H]5C(=O)N(C)CC(=O)N(C)C(C(C)C)C(=O)O[C@@H]4C)c3nc-2c(C(=O)N[C@@H]2C(=O)NC(C(C)C)C(=O)N3CCC[C@H]3C(=O)N(C)CC(=O)N(C)C(C(C)C)C(=O)O[C@@H]2C)c(N)c1=O` (stereo partly drawn) (I: T[ξV]P[Sar][ξNMeV] / II: T[ξV]P[Sar][ξNMeV]; ester I:1-I:C, II:1-II:C; linker I:N-II:N via Actinocin(9to1)), the figures for the Potency in assay [2] and in assay [3] were 0.0332 µM [activator] (active) and 0.003 µM (active), respectively.
